# The supplement of paper PMC12350171
# Counter-ions that a name gives are not always drawn.
# Test system: Haemophilus parainfluenzae
# Assay: growth AUC normalised to DMSO control (fraction of control); higher = less growth inhibition, active = hit call of the paper
# Settings: 20 µM;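 active = AUC significantly below DMSO controls by Student t-fit with adjusted P under 0.01; inactive = not significantly reduced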
# In short: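 Pathogens passaged twice anaerobically were inoculated at a starting OD578 of 0.01 into pre-reduced mGAM plates with drug at 20 μM and 1% DMSO, sealed with breathable membranes. Haemophilus parainfluenzae medium was supplemented with hemin and NAD. OD578 was read hourly for 24 h, with three biological replicates. Growth-curve AUC was computed by the trapezoidal rule up to the exponential-to-stationary transition and normalised to DMSO controls on the same plate.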
row,SMILES,growth AUC normalised to DMSO control
1,CN1CCN(C(c2ccccc2)c2ccc(Cl)cc2)CC1 (stereo not drawn) [Chlorcyclizine hydrochloride],0.982 (inactive)
2,Cc1cn([C@H]2C[C@H](N=[N+]=[N-])[C@@H](CO)O2)c(=O)[nH]c1=O [Zidovudine],0.581 (active)
3,CC(=O)[C@H]1CC[C@H]2[C@@H]3CC=C4C[C@@H](O)CC[C@]4(C)[C@H]3CC[C@]12C [Pregnenolone],1.01 (inactive)
4,CC1(C)O[C@@H]2[C@@H](CO[C@@]3(COS(N)(=O)=O)OC(C)(C)O[C@@H]23)O1 [Topiramate],1.03 (inactive)
5,CCCCC(CC)CN1CN(CC(CC)CCCC)CC(C)(N)C1 (stereo not drawn) [Hexetidine],1.08 (inactive)
6,COc1ccc([C@@H]2Sc3ccccc3N(CCN(C)C)C(=O)[C@@H]2OC(C)=O)cc1 [Diltiazem hydrochloride],0.988 (inactive)
7,NC[C@H]1O[C@H](O[C@H]2[C@H](O)[C@@H](O[C@H]3O[C@H](CO)[C@@H](O)[C@H](N)[C@H]3O)[C@H](N)C[C@@H]2N)[C@H](N)C[C@@H]1O [Tobramycin],0.0457 (active)
8,CN1CCN(CCCN2c3ccccc3Sc3ccc(S(=O)(=O)N(C)C)cc32)CC1 [Thioproperazine dimesylate],1.01 (inactive)
